Values joined by “and” are separate entries in the source; they are usually repeats but may differ in a detail not shown here. Identical values can stand only once. Results filed as inconclusive are left out. More than one record can exist for a structure, and the calls need not agree. Active and inactive are the calls of the source. The calls were made as follows, unless noted: active = hit-call score of the fitted dose curve at least 0.9, where 1 is the maximum; inactive = score below 0.9.
What was measured:
[1] = read-out: Interleukin-8 (IL8), CXCL8 (gene 3576); experiment: BSK_3C_IL8: BioMAP Diversity Plus: 3C Assay for Interleukin-8 (IL8) Biomarker Activity (AID 2283020); conditions: primary human endothelial cells (HUVEC); actives raise or lower the signal
Method in brief: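 HUVEC, 3C stimulation; 24 h compound exposure; IL-8 read by ELISA; gain or loss of signal fitted relative to DMSO control.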

[2] = read-out: Monokine induced gamma interferon (MIG), CXCL9 (gene 4283); experiment: BSK_3C_MIG: BioMAP Diversity Plus: 3C Assay for Monokine induced gamma interferon (MIG) Biomarker Activity (AID 2283021); conditions: primary human endothelial cells (HUVEC); actives raise or lower the signal;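 as to AC50: MIG protein level measured by immunoassay in the treated endothelial cultures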
Method in brief: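 HUVEC, 3C system; 24 h chemical exposure; MIG by ELISA; bidirectional fit vs DMSO baseline.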

[3] = biological target: human Vitamin D Receptor (VDR), VDR (gene 7421) (UniProt P11473); experiment: ATG_VDR_TRANS: Attagene TRANS-FACTORIAL HepG2 Assay for human Vitamin D Receptor (VDR) (AID 2283022; active = hit-call score of the fitted dose curve at least 0.9, where 1 is the maximum)
Method in brief: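 Multiplexed TRANS reporter in HepG2; 24 h treatment; reporter mRNA by RT-PCR plus capillary electrophoresis; upregulation scored relative to DMSO.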

[4] = BSK_3C_SRB: Viability Assessment in the BioMAP Diversity Plus: 3C Assay (AID 2283023); conditions: primary human endothelial cells (HUVEC);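 also: fitted both ways against DMSO so a hit may be signal rise or drop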
Method in brief: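 Overt cytotoxicity is gauged in parallel confluent HUVEC cultures by SRB total-protein staining at the time of biomarker measurement, 24 h after dosing. Gain or loss of signal is fitted versus DMSO.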

[5] = read-out: Matrix Metallopeptidase 1 (MMP1), MMP1 (gene 4312); experiment: BSK_BE3C_MMP1: BioMAP Diversity Plus: BE3C Assay for Matrix Metallopeptidase 1 (MMP1) Biomarker Activity (AID 2283024); conditions: primary human bronchial epithelial cells; actives raise or lower the signal
Method in brief: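 ELISA read-out of MMP1 in human lung bronchial epithelial primary cultures, 24 h post-dose; bidirectional curve fit vs DMSO baseline, gain or loss of signal scored.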

[6] = BSK_4H_SRB: Viability Assessment in the BioMAP Diversity Plus: 4H Assay (AID 2283027); conditions: primary human endothelial cells (HUVEC);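 also: cells exposed to compound for 24 h before staining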;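 as to AC50: curves fitted both ways versus DMSO so AC50 may be loss or gain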
Method in brief: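 Cytotoxicity readout: sulforhodamine B (0.1%) staining of total protein after 10% TCA fixation, measured at 560 nm in human umbilical vein endothelium at 24 h. DMSO set the baseline; fitting was bidirectional.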

[7] = BSK_BE3C_SRB: Viability Assessment in the BioMAP Diversity Plus: BE3C Assay (AID 2283028); conditions: primary human bronchial epithelial cells;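 also: measured 24 h after chemical dosing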
Method in brief: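 SRB total-protein staining (0.1%, after TCA fixation) of chemically dosed human bronchial epithelial primary cells at 24 h; DMSO serves as the negative control for bidirectional curve fitting.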

[8] = read-out: Thrombomodulin, THBD (gene 7056); experiment: BSK_3C_Thrombomodulin: BioMAP Diversity Plus: 3C Assay for Thrombomodulin Biomarker Activity (AID 2283029); conditions: primary human endothelial cells (HUVEC); actives raise or lower the signal
Method in brief: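 HUVEC, 3C conditions; compound 24 h; thrombomodulin by ELISA; bidirectional curve fit vs DMSO baseline; parallel SRB total-protein staining for cytotoxicity.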

[9] = read-out: Urokinase-type plasminogen activator receptor (uPAR), PLAUR (gene 5329); experiment: BSK_4H_uPAR: BioMAP Diversity Plus: 4H Assay for Urokinase-type plasminogen activator receptor (uPAR) Biomarker Activity (AID 2283030); conditions: primary human endothelial cells (HUVEC); actives raise or lower the signal
Method in brief: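 Endpoint derived via bidirectional curve fitting against DMSO baseline; readout was ELISA detection of uPAR on umbilical vein endothelial cells at 24 h post-treatment, with SRB-stained parallel cultures assessing cytotoxicity.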

[10] = read-out: Vascular endothelial growth factor receptor 2 (Homo sapiens) (UniProt P35968); experiment: BSK_4H_VEGFRII: BioMAP Diversity Plus: 4H Assay for Vascular endothelial growth factor receptor 2 (VEGFR2) Biomarker Activity (AID 2283031); conditions: primary human endothelial cells (HUVEC); actives raise or lower the signal;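 as to AC50: cell-surface VEGFR2 protein level quantified by ELISA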
Method in brief: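 In this multiplexed HUVEC system, biomarker ELISA was performed after 24 h chemical exposure. Parallel SRB staining (TCA fixation, 560 nm) tracked cytotoxicity; DMSO served as baseline.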

[11] = read-out: Human Leukocyte Antigen - DR isotype (HLADR), HLA-DRA (gene 3122); experiment: BSK_BE3C_HLADR: BioMAP Diversity Plus: BE3C Assay for Human Leukocyte Antigen - DR isotype (HLADR) Biomarker Activity (AID 2283032); conditions: primary human bronchial epithelial cells; actives raise or lower the signal
Method in brief: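 Primary human bronchial epithelial cells (BE3C); 24 h chemical exposure; HLA-DR by ELISA; bidirectional curve fit vs DMSO baseline.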

[12] = read-out: Vascular cell adhesion molecule 1 (VCAM1), VCAM1 (gene 7412); experiment: BSK_4H_VCAM1: BioMAP Diversity Plus: 4H Assay for Vascular cell adhesion molecule 1 (VCAM1) Biomarker Activity (AID 2283033); conditions: primary human endothelial cells (HUVEC); actives raise or lower the signal
Method in brief: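 HUVEC, 24 h post-dose; VCAM-1 by ELISA. Bidirectional curve fit vs DMSO baseline. Parallel SRB total-protein stain (0.1% SRB after 10% TCA fixation, 560 nm) for cytotoxicity.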

[13] = read-out: Interferon-gamma inducible Protein 10 (IP10), CXCL10 (gene 3627); experiment: BSK_BE3C_IP10: BioMAP Diversity Plus: BE3C Assay for Interferon-gamma inducible Protein 10 (IP10) Biomarker Activity (AID 2283034); conditions: primary human bronchial epithelial cells; actives raise or lower the signal
Method in brief: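 ELISA readout of IP-10 in BE3C system: primary human bronchial epithelial cells, 24 h post-dosing; bidirectional curve fit vs DMSO baseline.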

[14] = read-out: Plasminogen activator inhibitor-1 (PAI1), SERPINE1 (gene 5054); experiment: BSK_BE3C_PAI1: BioMAP Diversity Plus: BE3C Assay for Plasminogen activator inhibitor-1 (PAI1) Biomarker Activity (AID 2283037); conditions: primary human bronchial epithelial cells; actives raise or lower the signal
Method in brief: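 ELISA read-out of PAI-1 from human bronchial epithelial primary cells, 24 h post-dosing; bidirectional curve fit vs DMSO baseline, gain or loss of signal scored.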

[15] = read-out: urokinase plasminogen activator (uPA), PLAU (gene 5328); experiment: BSK_BE3C_uPA: BioMAP Diversity Plus: BE3C Assay for urokinase plasminogen activator (uPA) Biomarker Activity (AID 2283038); conditions: primary human bronchial epithelial cells; actives raise or lower the signal
Method in brief: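 Using confluent primary human lung bronchial epithelial cultures, we dosed chemicals, waited 24 h, then ran a uPA ELISA, fitting bidirectionally against DMSO.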

[16] = read-out: Urokinase-type plasminogen activator receptor (uPAR), PLAUR (gene 5329); experiment: BSK_BE3C_uPAR: BioMAP Diversity Plus: BE3C Assay for Urokinase-type plasminogen activator receptor (uPAR) Biomarker Activity (AID 2283039); conditions: primary human bronchial epithelial cells; actives raise or lower the signal
Method in brief: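 ELISA readout of uPAR on human lung primary bronchial epithelial cells, 24 h post-dosing. Bidirectional curve fit relative to DMSO vehicle baseline; gain or loss of signal both scored.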

[17] = read-out: Monokine induced gamma interferon (MIG), CXCL9 (gene 4283); experiment: BSK_BE3C_MIG: BioMAP Diversity Plus: BE3C Assay for Monokine induced gamma interferon (MIG) Biomarker Activity (AID 2283035); conditions: primary human bronchial epithelial cells; actives raise or lower the signal;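 also: MIG protein measured by ELISA in BE3C cultures after 24 h of dosing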
Method in brief: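 hu bronchial epithelial 1° cells, 24 h cpd; MIG by ELISA; bidirectional fit, DMSO = baseline.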

[18] = BSK_3C_Vis: BioMAP Diversity Plus: 3C Assay for Morphology Visualization (AID 2283025); conditions: primary human endothelial cells (HUVEC);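 also: light microscopy image of cell morphology used as background control; fitted both ways so gain or loss versus DMSO counts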
Method in brief: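 HUVEC, 3C system; light microscopy of morphology at 24 h post-dose. Bidirectional fit vs DMSO baseline. Secondary readout, background-control function.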

[19] = read-out: Pselectin, SELP (gene 6403); experiment: BSK_4H_Pselectin: BioMAP Diversity Plus: 4H Assay for Pselectin Biomarker Activity (AID 2283026); conditions: primary human endothelial cells (HUVEC); actives raise or lower the signal
Method in brief: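 HUVEC, 24 h chemical exposure; P-selectin read by ELISA. Bidirectional curve fit vs DMSO baseline; gain or loss of signal scored.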

[20] = read-out: Transforming growth factor beta 1 (TGFb1), TGFB1 (gene 7040); experiment: BSK_BE3C_TGFb1: BioMAP Diversity Plus: BE3C Assay for Transforming growth factor beta 1 (TGFb1) Biomarker Activity (AID 2283036;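 also: TGF-b1 protein level measured by ELISA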); conditions: primary human bronchial epithelial cells; actives raise or lower the signal
Method in brief: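 Read-out: ELISA for TGF-b1 in primary human bronchial epithelial cultures, 24 h post-dose. Bidirectional curve fitting vs DMSO control; gain or loss of signal both scored.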

Measured: AC50

Sequence of human Vitamin D Receptor (VDR), VDR (gene 7421) (P11473 whole entry, looked up): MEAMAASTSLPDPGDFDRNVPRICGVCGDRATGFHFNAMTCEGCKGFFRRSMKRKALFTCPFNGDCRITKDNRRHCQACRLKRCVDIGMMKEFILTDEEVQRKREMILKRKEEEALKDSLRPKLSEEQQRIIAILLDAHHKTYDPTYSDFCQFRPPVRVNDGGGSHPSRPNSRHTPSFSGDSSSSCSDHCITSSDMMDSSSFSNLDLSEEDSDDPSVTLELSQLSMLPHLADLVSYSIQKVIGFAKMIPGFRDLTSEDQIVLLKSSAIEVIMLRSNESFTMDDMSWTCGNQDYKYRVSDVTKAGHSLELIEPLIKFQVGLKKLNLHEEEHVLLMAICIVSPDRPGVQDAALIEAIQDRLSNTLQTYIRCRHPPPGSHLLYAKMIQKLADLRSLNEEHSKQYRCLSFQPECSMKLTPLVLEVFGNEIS

OCC(O)CC(F)(F)C(F)(F)C(F)(F)C(F)(F)C(F)(F)C(F)(F)C(F)(F)C(F)(F)F (stereo not given)
inactive: [1] | [2] | [3] | [4] | [5] | [6] | [7] | [8] | [9] | [10] | [11] | [12] | [13] | [14] | [15] | [16]

FC(F)(F)C(F)(F)C(F)(F)C(F)(F)C(F)(F)C(F)(F)C(F)(F)CCI
inactive: [1] | [2] | [3] | [4] | [5] | [6] | [7] | [8] | [9] | [10] | [11] | [12] | [13] | [17] | [14] | [15] | [16]

CC(C)(C)c1cc(CCC(=O)NCCCCCCNC(=O)CCc2cc(C(C)(C)C)c(O)c(C(C)(C)C)c2)cc(C(C)(C)C)c1O
active: [18] 3.25 µM | [13] 121 nM
inactive: [1] | [2] | [4] | [5] | [19] | [6] | [7] | [8] | [9] | [10] | [11] | [12] | [17] | [20] | [14] | [15] | [16]

OCC(F)(F)C(F)(F)C(F)(F)C(F)(F)C(F)(F)C(F)(F)CO
inactive: [1] | [2] | [3] | [4] | [5] | [6] | [7] | [8] | [9] | [10] | [11] | [12] | [13] | [17] | [14] | [15] | [16]

OCCCCC(F)(F)C(F)(F)C(F)(F)C(F)(F)F
inactive: [1] | [2] | [3] | [4] | [5] | [6] | [7] | [8] | [9] | [10] | [11] | [12] | [13] | [14] | [15] | [16]

C=CC(=O)OCC(F)(F)C(F)(F)C(F)(F)COC(=O)C=C
inactive: [5] | [7] | [8] | [10] | [14]
active: [1] 23.9 µM and 31 µM | [2] 24.7 µM and 22.7 µM | [4] 41.1 µM and 40.3 µM | [5] 21.8 µM | [19] 11.2 µM and 8.07 µM | [6] 25 µM and 33.8 µM | [8] 18 µM | [9] 49.9 µM and 758 nM | [10] 53.8 µM | [11] 34.2 µM and 21.4 µM | [12] 19.1 µM and 14 µM | [13] 46.7 µM and 35.5 µM | [15] 20.6 µM and 27.4 µM | [16] 30 µM and 22.8 µM

OCC(F)(F)C(F)(F)C(F)(F)CO
inactive: [1] | [2] | [3] | [4] | [5] | [6] | [7] | [8] | [9] | [10] | [11] | [12] | [13] | [14] | [15] | [16]
